Assay results published in the supplement of paper PMC11172423.

Tests used:
[1] = tested on: Falciformispora senegalensis CBS197.79; assay: growth relative to untreated control; higher = less inhibition, active = 20 or less
Method in brief: (§1)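 In 96-well plates, suspended hyphal fragments of M. mycetomatis MM55 or F. senegalensis CBS197.79 were exposed to compound at 100 or 25 µM for 7 days at 37 °C. The suspension medium was colourless RPMI 1640 with L-glutamine and MOPS, adjusted to 68–72% transmission at 660 nm. Viability was measured with MTS (2 h, 490 nm) or resazurin (600 nm). Growth means metabolic activity compared with the untreated growth control after blank correction of both with medium plus dye.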

[2] = tested on: Madurella mycetomatis MM55; assay: as above
Method in brief: as §1

Measured: growth

CCCN1CCC=C(c2cc(-c3ccc(C)cc3)no2)C1
active: [1]; 100 µM 16.5% | [2]; 100 µM 4.88%
inactive: [1]; 25 µM 103% | [2]; 25 µM 92.6%

O=C(Nc1cccc(Cl)c1)c1ccnc(N2CCC(N3CCCC3)CC2)c1
inactive: [1]; 25 µM 95.5% | [1]; 100 µM 28.1% | [2]; 25 µM 73.7%
active: [2]; 100 µM 5.81%

S=C(NCc1ccc2c(c1)OCO2)N1CCN(c2ncnc3c2oc2ccccc23)CC1
inactive: [1]; 25 µM 113% | [1]; 100 µM 106% | [2]; 25 µM 73.4% | [2]; 100 µM 77.9%

C[C@H](NC(=O)c1cc2ccc(Cl)cc2n1C)c1ccccc1
inactive: [1]; 25 µM 93.6% | [1]; 100 µM 81.7% | [2]; 25 µM 99.6% | [2]; 100 µM 81.1%

Cc1cc2ncc(C(=O)NCC(C)(C)NCC(=O)N3CCC[C@H]3C#N)cn2n1
inactive: [1]; 25 µM 105% | [1]; 100 µM 102% | [2]; 25 µM 82.4% | [2]; 100 µM 84.8%

c1ccc(-c2ccnc(C3CCN(CC45CNCC4C5)CC3)n2)cc1 (stereo not given)
inactive: [1]; 25 µM 82.4% | [1]; 100 µM 91.2% | [2]; 25 µM 71.4% | [2]; 100 µM 134%

CCCC(CCC)C(=O)O
inactive: [1]; 25 µM 112% | [1]; 100 µM 106% | [2]; 25 µM 76% | [2]; 100 µM 79.4%

CN(C)C(=N)N=C(N)N
inactive: [1]; 25 µM 104% | [1]; 100 µM 105% | [2]; 25 µM 87% | [2]; 100 µM 87.2%

CN(C)CCNC(=O)c1csc(Nc2ccc(Cl)c(Cl)c2)n1
inactive: [1]; 25 µM 92.7% | [1]; 100 µM 83.6% | [2]; 25 µM 47.4% | [2]; 100 µM 62.3%

N#Cc1c(N)nc(NC2CC2)nc1N
inactive: [1]; 25 µM 99.7% | [1]; 100 µM 92.9% | [2]; 25 µM 91.3% | [2]; 100 µM 95.4%
